From PubChem BioAssay AID1508600 (Functional Genomics Laboratory (NCATS/FGL), 2020)
Screen size: about 53,000 sequences; about 3,700 (7%) were called active. Shown is part of a subset that was picked to be rich in actives. A number with no mark means an inactive call.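 How the source made its calls: active means gene knockdowns whose robust z-score for IL-1 alpha signal is at least 2 or at most -2, so actives lie on both sides; inactive means the rest.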

test: Components of the Cytosolic LPS Sensing Pathway: Gene Identification via Genome-wide siRNA Screen; settings: RAW264.7 macrophages, IL-1a HTRF, actives lie on both sides, screened at 100 nM (by protocol), cells primed 5 h with Pam3CSK4 first;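 further: robust z of the log signal after scaling to non-targeting control siRNA wells of the plate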
Summary of the method: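 Mouse macrophage line RAW264.7 is transfected with siRNA (100 nM final), grown 48h, primed with TLR ligand Pam3CSK4 5 h and given intracellular LipidA 24 h. IL-1a in supernatant is read by HTRF and viability by luminescence.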

| Sequence | z-score |
| --- | --- |
| GGUUCCACUCAACUGAAGATT against Actl7b | -0.123 |
| CCUACCAAAACGACUAUAUTT against Pnma3 | -1.29 |
| GGAGUCUUGUAAUGAGCUUTT against Zfp54 | 0.898 |
| GCACUCGAAUUUCUUUACUTT against Slc23a2 | 2.22 (active) |
| GGGAGAAACCAUUUCAAGATT against Gm5084 | 0.0759 |
| GGCGCACAAAGCUGUUCUUTT against Zbtb43 | -0.87 |
| CCUCCUAUUUGCUUCAUUUTT against Cytip | -1.32 |
| GGAAUAGGCCUUCUUGCUGTT against Matr3 | -0.395 |
| GCUCUUCCGAUUAAUGCAGTT against Gabra6 | 2.87 (active) |
| GGUAAAACAGGUAUGUCGCTT against Ramac | 0.48 |
| CGAGAAACAGAGUAUCAAGTT against Utp23 | 0.776 |
| GGCAUAGCUGGUCUGAAGATT against Slc3a2 | 2.06 (active) |
| GGCUACAAGUGGGAAUUCATT against Cmtm2b | 1.61 |
| GGCCAUAUUAAGUAUGGAGTT against Fam118a | -0.34 |
| GGAUCUUUACUGCUUUGUGTT against Picalm | 2.42 (active) |
| GCGGUUCCAAGAUUGUUGUTT against Armc8 | 0.109 |
| GGUAUUAUGAGACAGGAAGTT against Pax5 | -1.61 |
| GGACAUUAGGAAAUUAGAUTT against Ppp3cc | -0.404 |
| CCAUAAGUUUGAAGAAUCCTT against Glg1 | 1.45 |
| GGUGAAAUCCUGAUGUUUUTT against Vps33b | 0.301 |
| GGCAUUCAGAGCUGAUUCATT against Mia3 | 0.93 |
| CCUAAAAGUGCCUUACUAATT against Ftdc2 | 0.679 |

| Sequence | z-score |
| --- | --- |
| GGUCUUCUACAACUCGGAATT against Sgpp1 | -0.146 |
| GGAUAAUCAUUCUUGUCACTT against Ptgfr | -0.736 |
| CCCAUCCAAUAAGCAAUUGTT against Lpcat2 | -0.696 |
| GGAAAAGUCCAAGUUUGAATT against Hmgb2 | -0.104 |
| GGCAUGGAAGGCUAAACAGTT against Slc25a17 | -1.98 |
| GGAACACUUUAAGACCAAATT against Fmnl1 | 0.482 |
| GCAUGGAACAAGGUUGCUCTT against Pa2g4 | 1.84 |
| GCAUACCUAGACUGAAAACTT against Rilpl2 | -0.477 |
| GGAGAGGUCAGAUAGAAAUTT against Zbtb41 | -2.29 (active) |
| CGGAGUCAUACUUUUUCGATT against Trim12c | 0.0182 |
| GGAAGAGAUGAAGAAAAUGTT against Cetn1 | -1.01 |
| GGGUGGACCUUCGGAAUUATT against Mrpl23 | 1.52 |
| GGACUUCUUCUUGUACAACTT against Capn3 | 1.03 |
| GGAAAUCUGAAGAAUCAAGTT against Zup1 | -0.621 |
| GGGAAUUUCCUGAAAUCCUTT against Mettl8 | -0.167 |
| GGUACCAUAUGAGAGCUAATT against Tsr2 | 2.7 (active) |
| GGGAUUUUAUCAUACAAACTT against Ppil4 | 0.774 |
| GGCAGGUGAAUGUGGUAGATT against Btbd17 | 0.165 |
| CCUGACGAUUGAGUAUCAUTT against Tubgcp4 | -0.267 |
| GCCUGUCCUGUGAUGACAUTT against Olfr406 | -1.96 |
| AAGAGCCAUUAAUCGAGAATT against Cklf | -0.0691 |
| CCCAGAUUACCGUAAGCGATT against Jup | 0.264 |

| Sequence | z-score |
| --- | --- |
| GGGCUCGUAAAGAAAGAAGTT against Cep41 | -1.15 |
| CCCAUAACCAGAAUUAAAGTT against Wdr64 | 0.454 |
| GGUUCAACAUGAAAAUGAUTT against Lingo2 | -0.251 |
| GGCACAAUUUCUUUGAAUCTT against Ophn1 | 0.885 |
| CCCGUUGUAUACAAAUACCTT against Tmem41b | 0.579 |
| GGAACCUCCUUAUUCAAUGTT against Rspry1 | 0.0592 |
| GGCUUUCUCCCAGCAAUAGTT against Scrt1 | -1.97 |
| GGACCAUCCUACAUCGGUCTT against Fpgs | 1.02 |
| GGCUGUCUUUGUUCCAGUATT against Tnfrsf10b | 0.218 |
| GCCUUUGAUAGUGGUGAAUTT against F11r | -3 (active) |
| GUCCGUCUCGGAGAAAUGUTT against Ccdc106 | -2.28 (active) |
| GGUGCCUUCUGUAAACGAGTT against Foxc2 | 2.81 (active) |
| GGGAAACAGAAGUAUCUAUTT against Ar | -0.708 |
| GGAAGGAGGAAAAGUAGGUTT against Peli1 | -0.00852 |
| GGAAUAUGAGAAAAUGAGCTT against Ctsc | 0.239 |
| GGCAGUGGCUUGGAUAAAUTT against Amdhd2 | -0.609 |
| GCAUUCGAAAUGAAGAUAATT against Dnajb1 | -1.75 |
| GGCAACAGUGAAAGAUGAATT against Acnat2 | 0.0608 |
| CCAGAAUUGAACUUCAAGUTT against 2610008E11Rik | -0.00302 |
| CGACAUGUCAAAACUCACGTT against Zfp791 | 1.22 |
| GCAGAACACCGCUGGAAGUTT against Pard3 | 3.14 (active) |
| GCCUUCCUCCGUUAAUCCATT against Kank2 | 0.844 |

| Sequence | z-score |
| --- | --- |
| GGAAACAAGAUUACAUCAATT against Adamts2 | 2.04 (active) |
| UGAUGCUAAGACUGAACCATT against Olfr541 | -1.14 |
| GGAAUAAUUGGUGUUAAAGTT against Hnrnpk | 0.346 |
| GGUGUUUGUUCGGAAGCUCTT against Pes1 | -0.345 |
| CCGCUACAGGUUUACCAAGTT against Rhox8 | 0.129 |
| UUACUGGUUGCUGUUGUGGTT against Alyref | 1.35 |
| GGAGGUAAAGAUCAUGUCATT against Ddr1 | -1.39 |
| GCGAAUGAUAUGUAUCAGATT against Pik3r1 | 0.647 |
| GCGCGAUAGAUUUUGUUUATT against Ier5l | -0.427 |
| GCCUCUCAACAUGAAUUAATT against Gm9918 | 0.524 |
| GCAUAUACUUGAUUACCGUTT against Olfr830 | -0.391 |
| GCCUCGAUGCAAGAUGAUGTT against C2cd2l | -0.82 |
| GGAGCUUCAAGGUCUGUCGTT against Tmc6 | -2.65 (active) |
| GCUUCACUCCACCUUUCAGTT against Prkcg | 0.767 |
| GGACUAGCAGUAAUAAAAGTT against Zdhhc9 | -2.37 (active) |
| GGAACAACUUGAUACCUCUTT against Trim44 | -0.89 |
| GGAACCAAAAGCCUGGCGATT against Pkd1l3 | -1.68 |
| GGAGACCUUAAAAGAACAUTT against Ccdc134 | 0.775 |
| GGAACUCUUUUCCUAAAAUTT against Slco1a5 | -0.838 |
| CCUAUCUUUUCCCUACAUGTT against Cyp4a31 | 2.01 (active) |
| GGCAUCUCUUUGCUUGAAUTT against Lalba | -0.86 |
| GUUUCCUUGUGCUAAUGUUTT against Olfr1199 | 1.15 |

| Sequence | z-score |
| --- | --- |
| GCAUCUCCUGCCAAAGCAGTT against Ms4a2 | -0.381 |
| CCCUUUACAUUACUCUAGCTT against Olfr715 | 0.141 |
| GCAUUAACUGUCUUGAUCCTT against Olfr356 | 1.41 |
| CCCAAAACGGUAGCUUAAGTT against Rcc1 | -0.0143 |
| GGAGGAAGAAGACUCAGAATT against Prkag2 | 3.46 (active) |
| GGUGUGUUAAGGUUUUUAATT against Marchf1 | 3.68 (active) |
| GCUUUCCACCACGUACUGATT against Plekha6 | -0.0754 |
| GGUGCUGCACAAAUACAUATT against Eef1aknmt | 0.715 |
| CCAUCAUUGCUCGUAUUGGTT against Olfr656 | -2.9 (active) |
| CGUUAAAUGGCAGUACAGATT against Qk | 0.388 |
| GUCAUGAGAUUGAAUACAATT against Olfr569 | -0.0298 |
| CCUUGCUACUCUGAUAACGTT against Tmeff1 | 0.761 |
| GCUCUGUUUUUAACCAUCCTT against Ccnt2 | 0.227 |
| GGUUGUUGAAAAGUCUUUATT against Rasa2 | -0.102 |
| GGGCUUUGAUCAGUUCUACTT against Hoxd11 | 1.88 |
| GGAAAAGCUACCUGUGUCATT against Tril | -1.88 |
| CCAACUGUUGGUGAUGAUGTT against Cpsf6 | -2.05 (active) |
| GCUACGCAUUGAGGAGCUATT against Pkn1 | 0.168 |
| GCUAUAUGUACCCUAGCCATT against H2aj | 2.26 (active) |
